# From PubChem BioAssay (NCATS)
# Records with an inconclusive call do not appear. Entries that show only a call come without a potency. Calls of active or inactive are those of the source. The call rests on the fitted dose curve.
# Target: Atrial natriuretic peptide receptor 1 (Homo sapiens) (UniProt P16066)
# Assay: Natriuretic polypeptide receptor (hNpr1) antagonism - Pilot CMLD screen (AID 1347052);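 further: HEK293 cells with hNpr1 stimulated by hNppA peptide at 0.1 nM; cGMP level read as GloSensor luciferase luminescence after agonist stimulation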
# Details: HEK293 hNpr1 GloSensor cGMP luminescence, ANP-stimulated; series mostly up to 9.22 µM
# Sequence of Atrial natriuretic peptide receptor 1 (Homo sapiens) (P16066 whole entry, looked up): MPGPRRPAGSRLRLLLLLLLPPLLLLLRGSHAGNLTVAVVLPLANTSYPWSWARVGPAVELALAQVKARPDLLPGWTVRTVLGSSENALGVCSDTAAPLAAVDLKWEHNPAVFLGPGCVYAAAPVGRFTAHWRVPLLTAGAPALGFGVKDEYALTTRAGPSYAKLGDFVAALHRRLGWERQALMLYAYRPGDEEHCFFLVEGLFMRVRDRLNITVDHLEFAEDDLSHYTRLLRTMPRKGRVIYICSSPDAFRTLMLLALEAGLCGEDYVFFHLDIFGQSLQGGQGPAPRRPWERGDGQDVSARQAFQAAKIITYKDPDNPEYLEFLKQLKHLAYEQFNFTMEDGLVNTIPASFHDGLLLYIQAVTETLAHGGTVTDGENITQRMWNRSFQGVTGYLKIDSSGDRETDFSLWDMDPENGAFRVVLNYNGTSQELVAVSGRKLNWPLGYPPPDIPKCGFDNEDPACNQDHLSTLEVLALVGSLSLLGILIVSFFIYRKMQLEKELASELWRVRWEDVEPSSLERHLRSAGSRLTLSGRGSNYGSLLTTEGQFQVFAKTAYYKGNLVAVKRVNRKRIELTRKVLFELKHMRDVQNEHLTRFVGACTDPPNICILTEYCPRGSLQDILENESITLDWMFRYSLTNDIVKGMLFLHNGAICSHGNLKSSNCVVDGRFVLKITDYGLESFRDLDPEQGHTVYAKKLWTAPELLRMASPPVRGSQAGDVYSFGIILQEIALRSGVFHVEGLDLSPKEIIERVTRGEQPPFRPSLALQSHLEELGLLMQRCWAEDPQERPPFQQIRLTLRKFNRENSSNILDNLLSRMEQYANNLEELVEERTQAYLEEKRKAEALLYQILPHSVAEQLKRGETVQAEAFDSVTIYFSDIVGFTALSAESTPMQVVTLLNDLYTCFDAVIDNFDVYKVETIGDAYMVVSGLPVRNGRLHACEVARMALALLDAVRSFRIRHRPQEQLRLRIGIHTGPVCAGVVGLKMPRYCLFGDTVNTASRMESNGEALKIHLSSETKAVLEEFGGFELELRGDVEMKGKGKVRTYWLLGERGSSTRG
row,Compound,Potency
1,C=CCC12C=C(OC)C(=O)C(C1=O)C1c3ccccc3CC12 (stereo not given),inactive
2,CC(C)(C(O)c1ccc([N+](=O)[O-])cc1)[N+](=O)[O-] (stereo not given),inactive
3,COC(=O)N[C@H](C(C(=O)OC)=C(C)NCc1ccccc1)c1ccccc1,inactive
4,COc1cc(C(CC2=C(c3ccccc3)Cc3ccccc32)NC(=O)C(F)(F)F)cc(OC)c1OC (stereo not given),inactive
5,CC(C)=CCCC(C)=CCN1C(=O)[C@@]2(C[C@@H](C)C[C@@H](C)O2)c2ccccc21,inactive
6,CCCCCCCC1=Cc2ccc(F)cc2C(C(C(=O)OC)C(=O)OC)N1C(=O)OC (stereo not given),inactive
7,C=CCCCC=C(C)[C@H](OCc1ccc(OC)cc1)[C@H](CCC=C(C)C(N)=O)OC,inactive
8,COc1cccc(C(CC2=CCCCC2)NC(=O)C(F)(F)F)c1 (stereo not given),inactive
9,COC1=C[C@H](C(=O)N2CCCC2)[C@H](C)[C@@H](c2ccccc2)CC1=O,inactive
10,CCCCCCCC1=Cc2ccccc2C(CC(=O)c2ccccc2)N1C(=O)OC (stereo not given),inactive
